Measurements reported in PubChem BioAssay AID933 (National Center for Advancing Translational Sciences (NCATS), 2007).
Records with an inconclusive call do not appear. A call without a number means that no potency is given here. Active and inactive are the calls of the source. Calls follow the shape of the dose curve; as a rule, active = well fitted activation curve with a large enough effect in the signal ratio, with a control signal flat; inconclusive = small, poorly fitted or top-dose-only effect, or a change in a side signal; inactive = flat fitted curve, though single readings scatter; the % refers to the signal ratio.

target: Thyrotropin receptor (Homo sapiens) (UniProt P16473); experiment: Secondary Concentration-Response Assay for Agonists of the Thyroid Stimulating Hormone Receptor: HTRF Activity Detection; conditions: HEK293-TSHR cells, cAMP HTRF ratio, 30 min; series mostly up to 91.7 µM
Sequence (P16473 whole entry, looked up): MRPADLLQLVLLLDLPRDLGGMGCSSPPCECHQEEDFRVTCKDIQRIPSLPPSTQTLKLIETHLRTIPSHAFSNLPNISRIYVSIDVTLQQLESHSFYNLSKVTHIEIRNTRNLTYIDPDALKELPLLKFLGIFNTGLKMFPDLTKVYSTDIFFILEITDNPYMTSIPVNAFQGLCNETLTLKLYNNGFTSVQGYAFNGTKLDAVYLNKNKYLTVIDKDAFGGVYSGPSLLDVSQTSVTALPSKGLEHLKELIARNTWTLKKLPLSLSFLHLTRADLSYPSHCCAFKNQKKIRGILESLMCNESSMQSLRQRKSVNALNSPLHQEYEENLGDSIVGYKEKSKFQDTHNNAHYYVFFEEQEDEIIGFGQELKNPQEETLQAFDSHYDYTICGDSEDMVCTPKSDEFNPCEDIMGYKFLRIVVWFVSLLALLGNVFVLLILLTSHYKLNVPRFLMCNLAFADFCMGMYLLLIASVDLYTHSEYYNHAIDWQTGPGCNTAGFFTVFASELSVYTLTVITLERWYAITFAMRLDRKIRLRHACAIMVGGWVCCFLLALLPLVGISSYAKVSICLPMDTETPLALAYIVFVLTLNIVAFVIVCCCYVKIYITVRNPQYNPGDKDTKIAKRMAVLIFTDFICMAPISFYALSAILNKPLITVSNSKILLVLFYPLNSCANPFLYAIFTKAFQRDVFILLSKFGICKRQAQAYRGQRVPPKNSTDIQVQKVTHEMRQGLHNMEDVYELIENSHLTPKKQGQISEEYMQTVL
Summary of the method: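 cAMP accumulation was detected by antibody-based HTRF, excitation 330 nm, emissions 615 and 660 nm. Compounds acted for 30 min at room temperature on stably TSHR-transfected HEK 293 cells, with phosphodiesterase inhibitor RO 20-1724 (100 uM) in the medium.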
Potency is read from the fitted curve at half-maximal effect.

Row | SMILES | Potency
1 | COc1ccc(C2Nc3ccccc3C(=O)N2Cc2ccc(C(F)(F)F)cc2)cc1COc1ccc(NC(C)=O)cc1 (centres undefined) | inactive
2 | COc1ccc(C2Nc3ccccc3C(=O)N2Cc2ccccc2)cc1OCc1ccc(NC(C)=O)cc1 (centres undefined) | inactive
3 | CCCN1C(=O)c2ccccc2NC1c1cc(OC)c(OC)c(OC)c1 (centres undefined) | inactive
4 | O=C(COC(=O)C12CC3CC(CC(C3)C1)C2)NCC1CCCO1 (centres undefined) | inactive
5 | COc1ccc(C2Nc3ccccc3C(=O)N2Cc2cccc(Cl)c2)cc1COc1ccc(NC(C)=O)cc1 (centres undefined) | 2.82 µM (active)
6 | CC(=O)Nc1ccc(C2Nc3ccccc3C(=O)N2C2CCCCC2)cc1 (centres undefined) | inactive
7 | COc1cccc2cc(C(=O)N(Cc3cccs3)Cc3cccs3)c(=O)oc12 | inactive
8 | COc1ccc(C2Nc3ccc(NC(C)=O)cc3C(=O)N2Cc2cccc(Cl)c2)cc1COc1ccc(NC(C)=O)cc1 (centres undefined) | 7.94 µM (active)
9 | CCCN1C(=O)c2ccccc2NC1c1ccc(OC)c(COc2cccc(C)c2C)c1 (centres undefined) | inactive
10 | COc1ccc(C2Nc3ccc(NC(=O)CO)cc3C(=O)N2Cc2cccc(Cl)c2)cc1COc1ccc(NC(C)=O)cc1 (centres undefined) | 5.62 µM (active)
11 | CCN(CC)CCN1C(=O)c2ccccc2NC1c1ccc(OC)c(COc2ccc(NC(C)=O)cc2)c1 (centres undefined) | inactive
12 | COc1ccc(C2Nc3ccccc3C(=O)N2C2CCCC2)cc1COc1ccc(NC(C)=O)cc1 (centres undefined) | inactive
13 | COc1cc(C2Nc3ccccc3C(=O)N2c2ccc3c(c2)OCCO3)ccc1OCC(C)C (centres undefined) | inactive
14 | COc1ccc(C2Nc3ccccc3C(=O)N2c2ccc(C)cc2)cc1Cn1cc([N+](=O)[O-])cn1 (centres undefined) | inactive
